A short description of assay [1]: Nuclear factor erythroid 2-related factor 2/antioxidant responsive element (Nrf2/ARE) small molecule agonists: luciferase reporter gene qHTS assay in human keratinocytes (AID 1919969). Also: nearly all actives have a fitted effect of over 35% in size. Also: potency is read from the fitted curve at half-maximal effect.
The target in assay [2] is Gonadotropin-releasing hormone receptor (Homo sapiens) (UniProt P30968). Kind of assay: Human gonadotropin-releasing hormone receptor (GnRHR) small molecule agonists, calcium flux assay in GnRHR-HEK293 cells (AID 1920063). Also: nearly all actives have a fitted effect of over 35% in size. An outline of the steps: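 Agonist activity was measured as intracellular calcium flux in HEK293 cells engineered to stably express human GnRHR. After dye loading for 1 hour at 37 C, compounds in DMSO were added and fluorescence was followed for 3 minutes.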
Chain of Gonadotropin-releasing hormone receptor (Homo sapiens) (P30968 whole entry, looked up): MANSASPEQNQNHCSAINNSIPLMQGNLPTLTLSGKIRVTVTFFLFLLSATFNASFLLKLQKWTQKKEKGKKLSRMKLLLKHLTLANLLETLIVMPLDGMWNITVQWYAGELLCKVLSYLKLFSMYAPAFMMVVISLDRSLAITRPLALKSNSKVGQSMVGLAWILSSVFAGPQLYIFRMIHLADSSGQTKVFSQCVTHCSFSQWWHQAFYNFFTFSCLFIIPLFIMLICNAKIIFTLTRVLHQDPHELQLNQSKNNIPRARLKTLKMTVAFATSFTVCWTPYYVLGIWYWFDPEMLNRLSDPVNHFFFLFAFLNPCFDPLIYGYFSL
Background: A change in cytosolic calcium serves as a functional read-out for many receptors and channels.

Assay [3] has as its target KiSS-1 receptor (Homo sapiens) (UniProt Q969F8). As to the kind of experiment: Human kisspeptin (KISS1R) small molecule agonists, calcium flux assay in KISS1R-HEK293 cells (AID 1920064; active = well fitted activation curve with a large enough effect in the repeat runs). An outline of the steps:
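Agonist activity is monitored as intracellular calcium rise in engineered HEK293 cells carrying human KISS1R. Cells are dye-loaded for 1 h at 37 C before compound addition, and fluorescence is recorded for 3 min.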

A short description of assay [4]: p53 small molecule agonists, cell-based qHTS assay with human liver microsomes (AID 1963577).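 Also: p53 response element beta-lactamase reporter cells with liver microsomes plus NADPH.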 An outline of the steps: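 p53RE-bla cells; 5 h settle, 37 C/5% CO2; cpd + HLM 0.5 mg/mL + NADPH 0.5 mg/mL (final); 16 h 37 C; LiveBLAzer 2 h RT dark; fluorescence readout.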
The nature of assay [5]: p53 small molecule agonists, cell-based qHTS assay with rat liver microsomes (AID 1963578). An outline of the steps:
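Rat liver microsome activation: microsomes 0.5 mg/mL, NADPH 0.5 mg/mL final; p53RE-bla cells, 16 h 37 C; LiveBLAzer readout, 2 h RT dark.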

Assay [6] can be described thus: p53 small molecule agonists, cell-based qHTS assay with human liver microsomes: qHTS cell viability counter screen (AID 1963579). Also: nearly all actives have a fitted effect of over 45% in size. Also: potency is read from the fitted curve at half-maximal effect. An outline of the steps: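 Luminescent CellTiter-Glo read-out, 30 min at room temperature, gauged cytotoxicity in p53RE-bla cells exposed 16 h at 37 C to DMSO-dissolved compounds with metabolic activation by human liver microsomes and NADPH, each 0.5 mg/mL final.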
(qHTS replaces the single test concentration by a dilution series.)

Assay [7] is described as follows: p53 small molecule agonists, cell-based qHTS assay with rat liver microsomes: qHTS cell viability counter screen (AID 1963580). Also: nearly all actives have a fitted effect of over 45% in size. The method in brief: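 After the beta-lactamase ratio was read, CellTiter-Glo was added to the same wells and luminescence measured at 30 min; cells had been treated 16 h at 37 C with compounds, rat liver microsomes and NADPH (0.5 mg/mL final each).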

Assay [8] can be described thus: p53 small molecule agonists, cell-based qHTS assay: qHTS cell viability counter screen (AID 1963581). Also: nearly all actives have a fitted effect of over 45% in size. The method in brief:
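Viability was counter-screened in parallel with the p53 agonist reporter by measuring intracellular ATP luminescence in the same HCT-116 p53RE-bla wells after 16 h compound treatment at 37 C.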

Assay [9] can be described thus: p53 small molecule agonists, cell-based qHTS assay (AID 1963582; active = well fitted activation curve with a large enough effect in the signal ratio in the repeat runs, not every such curve was filed as active; the % refers to the signal ratio). The method in brief: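 Cells carrying a p53-responsive bla reporter are treated with test compounds for 16 h at 37 C; beta-lactamase activity is then detected with LiveBLAzer B/G FRET substrate after 2 h at room temperature.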
The target in assay [10] is 5-hydroxytryptamine receptor 2A (Homo sapiens) (UniProt P28223). Kind of assay: 5-hydroxytryptamine receptor 2A (HTR2A) small molecule antagonists, cell-based qHTS assay (AID 1963586). Also: nearly all actives have a fitted effect of over 45% in size. Also: potency is read from the fitted curve at half-maximal effect. An outline of the steps:
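CHO cells stably expressing human HTR2A were plated for 18 h at 37 C, then loaded with calcium dye for 1 h. Compounds were preincubated 5 min at room temperature before DOI (4 nM solution) was added. Kinetic fluorescence was read for 3 min.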

Assay [11] deals with Muscarinic acetylcholine receptor M1 (Homo sapiens) (UniProt P11229). As to the kind of experiment: Cholinergic receptor muscarinic 1 (CHRM1) small molecule antagonists, cell-based qHTS assay (AID 1963588). Also: nearly all actives have a fitted effect of over 40% in size. Also: potency is read from the fitted curve at half-maximal effect. The method in brief: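 Compounds were tested at 15 concentrations in three independent runs. Dye-loaded CHRM1-CHO cells were exposed 5 min at room temperature before stimulation by acetylcholine added at 50nM. Intracellular calcium was read kinetically on FDSS for 3 min.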
Chain of Muscarinic acetylcholine receptor M1 (Homo sapiens) (P11229 whole entry, looked up): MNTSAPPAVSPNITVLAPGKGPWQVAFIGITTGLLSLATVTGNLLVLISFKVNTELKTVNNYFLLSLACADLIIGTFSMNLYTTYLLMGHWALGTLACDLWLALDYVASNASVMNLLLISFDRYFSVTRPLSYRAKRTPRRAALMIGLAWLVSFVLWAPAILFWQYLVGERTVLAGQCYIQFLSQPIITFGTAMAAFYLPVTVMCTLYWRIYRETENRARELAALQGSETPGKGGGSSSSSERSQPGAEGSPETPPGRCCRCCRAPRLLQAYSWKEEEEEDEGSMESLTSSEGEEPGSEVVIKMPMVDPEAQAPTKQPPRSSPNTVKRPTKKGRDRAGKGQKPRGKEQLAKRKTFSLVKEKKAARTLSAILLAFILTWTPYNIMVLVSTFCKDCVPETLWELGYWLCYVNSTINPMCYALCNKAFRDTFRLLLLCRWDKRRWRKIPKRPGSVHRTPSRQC

For assay [12] the target is unchanged. As to the kind of experiment: Cholinergic receptor muscarinic 1 (CHRM1) small molecule agonists, cell-based qHTS assay (AID 1963589). Also: nearly all actives have a fitted effect of over 35% in size. The method in brief: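 Cells were plated and incubated 18 h at 37 C/5% CO2, loaded with calcium dye for 1 h at 37 C, then treated with compounds in DMSO. Fluorescence was recorded kinetically at 1 sec intervals.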
The target in assay [13] is Beta-2 adrenergic receptor (Homo sapiens) (UniProt P07550). Kind of assay: Adrenergic beta2 receptor (ADRB2) small molecule antagonists, cell-based qHTS assay (AID 1963592). Also: series mostly up to about 92 µM; nearly all actives have a fitted effect of over 50% in size. An outline of the steps: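 Assay format: CHO-ADRB2 cells, 18-20hr seeding at 37C/5% CO2, then compound plus 1nM isoproterenol agonist mix for 0.5hr RT. Homogeneous time-resolved fluorescence cAMP detection after 1hr, expressed as 665/615 nm ratio.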
Chain of Beta-2 adrenergic receptor (Homo sapiens) (P07550 whole entry, looked up): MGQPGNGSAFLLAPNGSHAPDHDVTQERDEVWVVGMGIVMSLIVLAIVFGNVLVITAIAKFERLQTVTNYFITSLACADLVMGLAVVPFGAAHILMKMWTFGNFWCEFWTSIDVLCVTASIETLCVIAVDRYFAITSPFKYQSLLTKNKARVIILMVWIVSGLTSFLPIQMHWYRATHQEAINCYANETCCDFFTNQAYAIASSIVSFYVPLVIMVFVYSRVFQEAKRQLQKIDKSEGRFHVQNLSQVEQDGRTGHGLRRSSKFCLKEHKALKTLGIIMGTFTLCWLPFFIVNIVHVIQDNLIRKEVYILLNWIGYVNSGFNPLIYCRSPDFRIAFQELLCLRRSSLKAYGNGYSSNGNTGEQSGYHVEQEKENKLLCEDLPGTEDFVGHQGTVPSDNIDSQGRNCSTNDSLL

The target is the same in assay [14]. Kind of assay: Adrenergic beta2 receptor (ADRB2) small molecule agonists, cell-based qHTS assay (AID 1963593).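 Also: CHO cells stably overexpressing human ADRB2.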 The method in brief: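 CHO cells stably over-expressing ADRB2 were plated overnight at 37C, then dosed with compounds plus a stimulation mix containing 100uM IBMX and 25uM Ro-20-1724 for 0.5hr at room temperature. cAMP was measured by HTRF competition, 1hr.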

Assay [15] concerns the target D(2) dopamine receptor (Homo sapiens) (UniProt P14416). Kind of assay: Dopamine D2 receptor (DRD2) small molecule agonists, cell-based qHTS assay (AID 1963594). Also: nearly all actives have a fitted effect of over 35% in size. The method in brief:
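HEK293 cells stably expressing human DRD2, pre-treated with PDE inhibitor Ro20-1724 (0.1 mM final) and compound 10 min at room temperature, then stimulated with NKH477 (200nM […]) for 30 min. cAMP read by HTRF (665/620 nm).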

Assay [16] shares this target. Kind of assay: Dopamine D2 receptor (DRD2) small molecule antagonists, cell-based qHTS assay (AID 1963595; active = well fitted inhibition curve with a large enough effect in the signal ratio in the repeat runs, with a control signal flat; the % refers to the signal ratio). An outline of the steps: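 HTRF cAMP read-out at 665 and 620 nm emission (340 nm excitation). Antagonist mode: compounds were tested against 12 nM quinpirole in DRD2-HEK293 cells, with 200 nM NKH477 raising cAMP and 0.1 mM Ro20-1724 blocking its breakdown.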

A short description of assay [17]: cAMP Responsive Elements (CRE) small molecule agonists, cell-based qHTS assay (AID 1963590). An outline of the steps:
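Cells carrying a CRE-driven beta-lactamase reporter (HEK 293T) are seeded, incubated overnight (18 h), and treated with test compounds for 3 h at 37 C; reporter activity is then detected with a FRET substrate after 2 h at room temperature.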

A short description of assay [18]: cAMP Responsive Elements (CRE) small molecule antagonists, cell-based qHTS assay (AID 1963591; active = well fitted inhibition curve with a large enough effect in the signal ratio in the repeat runs, not every such curve was filed as active; the % refers to the signal ratio). An outline of the steps:
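Cells (CRE-bla HEK 293T, DMEM with 10% dialyzed FBS and 25 mM HEPES) are seeded and incubated 18 h. Compounds are added with NKH477 agonist at 0.25 uM final for 3 h, then FRET substrate for 2 h.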

The target of assay [19] is 5-hydroxytryptamine receptor 2A (Homo sapiens) (UniProt P28223). As to the kind of experiment: 5-hydroxytryptamine receptor 2A (HTR2A) small molecule agonists, cell-based qHTS assay (AID 1963587). Also: nearly all actives have a fitted effect of over 30% in size. The method in brief:
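CHO cells stably expressing human HTR2A, plated 18 h, loaded with calcium dye 1 h at 37 C. Agonist mode: compounds added and intracellular calcium fluorescence recorded kinetically for 2 min at 1 sec intervals.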

Unmarked numbers belong to inactive results. Results filed as inconclusive are left out. The source made the active and inactive calls. Unless noted, calls follow the shape of the full dose curve.

Chain of D(2) dopamine receptor (Homo sapiens) (P14416 whole entry, looked up): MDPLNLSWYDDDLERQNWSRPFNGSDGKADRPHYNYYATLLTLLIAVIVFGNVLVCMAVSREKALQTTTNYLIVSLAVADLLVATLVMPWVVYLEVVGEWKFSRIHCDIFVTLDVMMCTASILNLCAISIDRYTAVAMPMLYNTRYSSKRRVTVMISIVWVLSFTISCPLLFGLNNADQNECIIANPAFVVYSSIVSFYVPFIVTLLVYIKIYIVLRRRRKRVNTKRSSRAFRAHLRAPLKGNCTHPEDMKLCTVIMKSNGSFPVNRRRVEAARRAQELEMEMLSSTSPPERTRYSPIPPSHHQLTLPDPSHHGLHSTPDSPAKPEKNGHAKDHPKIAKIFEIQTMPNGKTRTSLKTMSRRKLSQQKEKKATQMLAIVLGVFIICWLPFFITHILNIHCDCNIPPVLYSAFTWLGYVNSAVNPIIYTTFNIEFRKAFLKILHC
Chain of 5-hydroxytryptamine receptor 2A (Homo sapiens) (P28223 whole entry, looked up): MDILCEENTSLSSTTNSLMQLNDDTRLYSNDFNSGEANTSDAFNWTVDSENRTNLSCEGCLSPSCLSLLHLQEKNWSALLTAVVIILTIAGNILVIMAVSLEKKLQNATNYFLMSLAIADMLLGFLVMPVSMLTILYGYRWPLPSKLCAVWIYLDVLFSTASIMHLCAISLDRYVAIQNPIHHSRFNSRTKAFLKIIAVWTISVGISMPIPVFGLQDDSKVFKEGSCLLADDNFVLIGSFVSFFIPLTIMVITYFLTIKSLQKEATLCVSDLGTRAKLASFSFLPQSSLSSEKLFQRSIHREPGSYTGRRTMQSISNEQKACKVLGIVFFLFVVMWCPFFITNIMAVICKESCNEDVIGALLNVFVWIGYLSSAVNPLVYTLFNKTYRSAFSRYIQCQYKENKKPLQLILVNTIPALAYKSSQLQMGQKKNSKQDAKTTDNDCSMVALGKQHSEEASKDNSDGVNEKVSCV
Chain of KiSS-1 receptor (Homo sapiens) (Q969F8 whole entry, looked up): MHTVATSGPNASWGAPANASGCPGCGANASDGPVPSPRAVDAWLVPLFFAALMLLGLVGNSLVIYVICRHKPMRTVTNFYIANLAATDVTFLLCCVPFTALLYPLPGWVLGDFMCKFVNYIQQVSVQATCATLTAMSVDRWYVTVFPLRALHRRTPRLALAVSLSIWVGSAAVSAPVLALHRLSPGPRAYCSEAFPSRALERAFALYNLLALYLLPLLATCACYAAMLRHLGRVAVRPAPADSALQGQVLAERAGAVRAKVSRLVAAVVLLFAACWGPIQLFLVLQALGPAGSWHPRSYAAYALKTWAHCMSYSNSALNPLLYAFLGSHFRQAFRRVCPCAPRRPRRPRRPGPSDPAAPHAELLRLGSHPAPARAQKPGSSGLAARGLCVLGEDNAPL

For `Cc1ccc(O)c(C(C)(C)C)c1`, the Potency result in [1], in assay [2], in assay [3], in assay [4], in [5] and in assay [6] was “inactive” each time. Besides, the Potency result in assay [7], in [8], in [9], in [11], in assay [12] and in [13] was “inactive” throughout. The Potency result in [14], in assay [15] and in assay [16] was “inactive” each time. Moreover, the Potency in assay [10] is 33.4 µM (active).
Regarding `O=C(Nc1ccc(S(=O)(=O)N2CCOCC2)cc1)c1cc(Cl)ccc1NS(=O)(=O)c1ccc(Cl)s1`, the Potency result in assay [1], in [2], in assay [3], in [4], in assay [5] and in assay [6] was “inactive” each time. Besides, the Potency result in [7], in assay [8], in assay [11], in [12], in assay [17] and in [18] was “inactive” each time. Further, the Potency result in [13], in assay [15] and in assay [16] was “inactive” throughout.
Regarding `O=C(Nc1cccc(C(F)(F)F)c1)c1cc(Br)cc(Br)c1O`, the values for the Potency in assay [1] and in [6] were 9.69 µM (active) and 9.13 µM (active), respectively. Besides, the Potency result in assay [2], in assay [3], in [4], in assay [5], in assay [19] and in assay [11] was “inactive” in each case. The Potency result in assay [12], in [15] and in assay [16] was “inactive” throughout.
As for `COc1ccc(COC=O)cc1`, the Potency result in [1], in assay [2], in [3], in assay [7], in assay [8] and in [10] was “inactive” in each case. The Potency entry in assay [19], in assay [11], in [12], in assay [17], in assay [18] and in assay [13] was “inactive” each time. Moreover, the Potency result in assay [16] is “inactive”.
`O=C(Oc1ccccc1)c1ccc2ccccc2c1O`: in assay [1], the Potency was 8.63 µM (active). The Potency entry in assay [2], in assay [3], in [4], in assay [5], in [6] and in assay [7] was “inactive” in each case. The Potency result in assay [8], in assay [9], in assay [10], in [19], in [11] and in [12] was “inactive” each time. The Potency entry in assay [17], in [18], in assay [13], in assay [15] and in [16] was “inactive” throughout.
As for `CC1CCCCN1CCCOC(=O)c1ccc(OC2CCCCC2)cc1` (stereo unspecified), the Potency entry in assay [1], in [2], in assay [3], in assay [5], in [6] and in [7] was “inactive” in each case. The Potency entry in [8], in assay [17], in assay [18], in assay [13], in [15] and in [16] was “inactive” throughout. Also, the Potency in assay [11] was 0.365 µM (active).
